Laboratory results: PubChem BioAssay (NCI)
This is part of a sample that, as a whole, favours compounds with a hit. Of some 79,000 tested, about 15% had one in any assay. No stated cut-off is given here; in the data, active means growth inhibition above about 70%; inactive means the rest.

Key:
[1] = NCI Yeast Anticancer Drug Screen. Data for the rad50 strain (AID 155);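 further: 0% = growth of vehicle-only cultures of the same strain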; details: S. cerevisiae rad50 strain growth inhibition, stronger effect = higher value; at 50.0 µM unless noted
How it was run: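 DNA repair mutant yeast, compound exposure, growth read-out; inhibition is taken relative to vehicle.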

[2] = NCI Yeast Anticancer Drug Screen. Data for the mec2-1 strain (AID 157); details: S. cerevisiae mec2-1 strain, stronger effect = higher value; at 50.0 µM unless noted
How it was run: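 Each compound was tested on mec2-1 yeast, a strain altered in DNA damage repair or cell cycle control. Growth inhibition is reported relative to vehicle.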

[3] = NCI Yeast Anticancer Drug Screen. Data for the sgs1 mgt1 strain (AID 161);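 further: 0% = growth of cultures given vehicle only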; details: S. cerevisiae sgs1 mgt1 strain, stronger effect = higher value; at 50.0 µM unless noted
How it was run: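 Genetically altered yeast, compound exposure, growth inhibition relative to vehicle.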

[4] = NCI Yeast Anticancer Drug Screen. Data for the cln2 rad14 strain (AID 165);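 further: 0% = growth equal to vehicle treated cultures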; details: S. cerevisiae cln2 rad14 strain, stronger effect = higher value; at 50.0 µM unless noted
How it was run: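 Test compounds were added to cln2 rad14 yeast cultures; inhibition of growth was then determined by comparison with vehicle treatment.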

[5] = NCI Yeast Anticancer Drug Screen. Data for the bub3 strain (AID 167); details: S. cerevisiae bub3 mutant strain, stronger effect = higher value; at 50.0 µM unless noted
How it was run: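 In this screen, a yeast mutant lacking normal mitotic checkpoint function is challenged with compound. Relative growth versus vehicle gives the inhibition value.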

[6] = NCI Yeast Anticancer Drug Screen. Data for the mlh1 rad18 strain (AID 175); details: S. cerevisiae mlh1 rad18 strain growth inhibition, stronger effect = higher value; at 50.0 µM unless noted
How it was run: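 Inhibition values reflect reduced growth of mutant yeast versus vehicle-treated controls following compound exposure; the mutations affect DNA damage repair.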

Measured: growth inhibition

CCC(O)C(C)(C)[N+](=O)[O-] (stereo not drawn)
inactive: [1] 3.35% | [2] -3.25% | [3] -2.6% | [4] -2.05% | [5] -0.8% | [6] 0.35%

OC1c2ccccc2C2c3ccccc3C1C2Cl (stereo not drawn)
inactive: [1] 43.8% | [2] 5.9% | [3] 25.8% | [4] 35.3% | [5] -5.7% | [6] 39.8%

CCCCOC(c1ccccc1)c1ccccc1
inactive: [1] -19.8% | [2] -18.6% | [3] -11.8% | [4] -17.8% | [5] -4.25% | [6] 1.95%

O=C(O)/C(=C/c1cccc(Cl)c1)c1ccc(Cl)cc1
inactive: [1] 0.85% | [2] -10.8% | [3] 0.7% | [4] -51.8% | [5] 2.4% | [6] -0.75%

C(/C=N/NC1=NCCN1)=N\NC1=NCCN1
inactive: [1] 42% | [2] 18.1% | [3] 28.4% | [4] 2.85% | [5] 36.6% | [6] 41.5%

COc1cc2c(cc1C(C)c1ccc(Cl)cc1)OCO2 (stereo not drawn)
inactive: [1] 12.8% | [2] -1.55% | [3] -1.6% | [4] 21% | [5] 20.2% | [6] 4.9%

COc1ccc(C2S/C(=C\c3ccc([N+](=O)[O-])cc3)C(=O)N2NC(=O)Cc2ccccc2)cc1 (stereo not drawn)
inactive: [1] 17.9% | [2] -7.95% | [3] 2.9% | [4] -23.8% | [5] 11.4% | [6] 8.65%

CCN(CC)CCN=c1nc(/C=C\C=C\NN(C)C(=S)SC)c(C)nn1C
inactive: [1] -49.7% | [2] -7.95% | [3] -15% | [4] -12.3% | [5] -1.05% | [6] -12.8%

COc1ccc(N(C(=O)NCCO)c2ccccc2)cc1
inactive: [1] -3.75% | [2] -15.8% | [3] 14.9% | [4] 14.6% | [5] -2.3% | [6] 26.7%

O=c1[nH]c(=O)n(C2CC(O)C(CO)O2)cc1OCCCc1ccccc1 (stereo not drawn)
inactive: [1] -27.8% | [2] 0.75% | [3] 12.2% | [4] 13.8% | [5] -0.5% | [6] -3.2%

ClCCCCCNC1CCCCC1
inactive: [1] -1.2% | [2] -45.6% | [3] -4.3% | [4] -15.7% | [5] -17.2% | [6] -14.2%

CCOC(=O)c1c2ccc(/C=C/C(=O)OC)ccc-2c(C(=O)OCC)c1N
inactive: [1] -23.8% | [2] -24.4% | [3] -23.4% | [4] -23.2% | [5] -37.6% | [6] -4.35%

CNC(=O)NC(c1ccc(F)cc1)c1cc2c(cc1O)OCO2 (stereo not drawn)
inactive: [1] -2.2% | [2] -16.4% | [3] -2.4% | [4] 12.6% | [5] -1.8% | [6] 12.4%

CCOC(=O)C(=O)Nc1cc(C)no1
inactive: [1] 4.95% | [2] 9.85% | [3] -6.6% | [4] -25.6% | [5] -25.1% | [6] -2%

Cc1ccc(NC(=O)CC/C(CC(=O)c2ccc(F)cc2)=N\NC(=O)C(=O)NN)cc1C
inactive: [1] -11.3% | [2] -5.2% | [3] -9.55% | [4] -3.3% | [5] -1.7% | [6] -1.25%

Cc1ccc(OCCC(=O)N(C)C)cc1
inactive: [1] 5.05% | [2] 2.9% | [3] -8.25% | [4] -10% | [5] 4.2% | [6] 10.9%

CN(C)C(CCC(=O)NC(C)(C)C)CC(=O)NC(C)(C)C (stereo not drawn)
inactive: [1] 0.2% | [2] 5% | [3] 11.7% | [4] -2.35% | [5] 6.95% | [6] -8.65%

O=C1OC(=O)C2C3CC(C(Br)C3Br)C12 (stereo not drawn)
inactive: [1] 3.8% | [2] -14.4% | [3] 7.8% | [4] -36.5% | [5] -1.2% | [6] 21.5%

COc1cc(/C=C/C(=O)c2c(=O)o[nH][n+]2-c2ccccc2)ccc1[O-]
inactive: [1] -3.75% | [2] -7.1% | [3] 16.1% | [4] 20.9% | [5] -1.85% | [6] -18.1%

CC(=O)C(C(C)=O)=C1CCCC(O)O1 (stereo not drawn)
inactive: [1] 20.4% | [2] -0.7% | [3] 4.55% | [4] 5.7% | [5] 2.65% | [6] 13.1%

COc1cccc(N2C(=O)C3c4[nH]c5ccc(C)cc5c4C4CCC(C)CC4C3C2=O)c1 (stereo not drawn)
inactive: [1] -10.7% | [2] -27.4% | [3] -29.1% | [4] -6.5% | [5] -23.1% | [6] -13.4%

CSc1cc(Cl)c(C(=O)Nc2ccccc2)cc1S(=O)(=O)n1cc[nH]c1=O
inactive: [1] 0.2% | [2] -10.6% | [3] -6.35% | [4] -8.95% | [5] -1.35% | [6] 8.05%

COc1ccc([N+](=O)[O-])cc1N(C)C
inactive: [1] 19.1% | [2] 17.4% | [3] 13.6% | [4] 9% | [5] -14.2% | [6] 4.55%

Nc1cc(Nc2ccccc2)nc(=O)[nH]1
inactive: [1] -3.1% | [2] -0.55% | [3] -4.85% | [4] -75.2% | [5] -7.1% | [6] 5.2%

Nc1nc2cc3nc(N)c(N)nc3cc2nc1N
inactive: [1] -6.4% | [2] 14.7% | [3] 13.1% | [4] 34.9% | [5] 13.2% | [6] 15.1%

COC(=O)c1ccccc1CC1Cc2ccc3c(c2C1=O)CCCC3 (stereo not drawn)
inactive: [1] -1.35% | [2] -65.7% | [3] -13.3% | [4] 5.4% | [5] 17.8% | [6] 3.3%

C(=Nc1cccc2ccccc12)c1cccs1
inactive: [1] -8.95% | [2] -4.85% | [3] 2.6% | [4] -19% | [5] 0.25% | [6] -19.8%

Nc1ccc(N)c2c(O)c3ccccc3c(O)c12
inactive: [1] 5.2% | [2] 11.8% | [3] 12.9% | [4] -1.8% | [5] 1.8% | [6] 22%

Cc1nc(-c2ccc(N=Cc3ccc(N4CCC5(CCCCC5)CC4)cc3)cc2)cs1
inactive: [1] 25% | [2] -2.05% | [3] 15.7% | [4] 18.6% | [5] 6.1% | [6] -3%

CC1(C)CC(=O)C=C(NCc2ccccc2)C1
inactive: [1] -0.95% | [2] -2.6% | [3] -8.35% | [4] -24.9% | [5] -19.1% | [6] 11.2%

CC1=NCC[N+]1(CCc1ccccc1)Cc1ccccc1 (stereo not drawn)
inactive: [1] 3.15% | [2] -5% | [3] -19.8% | [4] -26.9% | [5] -35% | [6] -11.7%

COP(=O)(OC)/C(=C/c1cn(C(C)=O)c2ccccc12)NC(C)=O
inactive: [1] -21% | [2] -49.9% | [3] -13.1% | [4] 13.1% | [5] 15.4% | [6] -8.25%

CCC(=O)OCC(CC(=O)NCCc1ccccc1)=NCCc1ccccc1
inactive: [1] 18.6% | [2] -0.6% | [3] 16.6% | [4] 9.15% | [5] 2.55% | [6] 14.9%

CN(Cc1ccccc1)c1cc(=O)n(C)c(=O)[nH]1
inactive: [1] 7.3% | [2] 15.8% | [3] 35.8% | [4] 14% | [5] 25.6% | [6] -6.8%

O=C1CN(C2OC(CO)C(O)C2O)C(=O)NC1=O (stereo not drawn)
inactive: [1] 41.8% | [2] 14.2% | [3] 55.2% | [4] -11.2% | [5] 9.15% | [6] 24.4%

CCc1cc(N(C)C)ccc1N=Nc1ccc([N+](=O)[O-])cc1
inactive: [1] 43.8% | [2] 9.65% | [3] 13.5% | [4] -26.1% | [5] 9.1% | [6] 28.9%

O=P(CSCCO)(c1ccccc1)c1ccccc1
inactive: [1] -23.6% | [2] -21.9% | [3] -13.4% | [4] -6.3% | [5] -11.9% | [6] -36.7%

C=C1C(=O)O[C@@H]2C[C@@]3(C)[C@H](O)CCC(=C)[C@@H]3C[C@H]12
inactive: [1] -4.65% | [2] 25.1% | [3] 3.95% | [4] 17.1% | [5] 19.6% | [6] 5.5%
